KB-V1 MDR tox = qHTS assay for MDR1-selective chemotherapeutics: Primary screen using the drug-selected MDR subline cells KB-V1; KB-V1 MDR cells viability, CellTiter-Glo, 72 h; AID 1347076, 2019; 400,000 compounds, 3.4% hits; Potency, µM (highest dose often 46.1 µM), actives largely listed as cytotoxic; note: % is set by controls: 0 for no effect and ±100 for the full control effect; nearly all actives have a fitted effect of over 60% in size
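Compound-treated KB-V1 multidrug-resistant cells, 72 h, 37 degrees C; viability by CellTiter-Glo. Fitted qHTS curves give the values.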
HT1080-NT tox = qHTS for induction of synthetic lethality in tumor cells producing 2HG: qHTS for the HT-1080-NT fibrosarcoma cell line | HT-1080-NT fibrosarcoma viability, CellTiter-Glo ATP luminescence, 48 h | 360,000 compounds, 1.6% hits | Potency, µM (top dose mostly 46.1 µM), inactives show top-dose activity, negative = less viability, hits mostly cytotoxic;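 note: NT is the 2HG producing partner of a matched IDH1 knockdown line; 0% = DMSO-treated cells and -100% = media-only wells without cells; nearly all actives have a fitted effect of over 55% in size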
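Read-out is CellTiter-Glo luminescence after 10 minutes at room temperature, following 48 hours' compound treatment of HT-1080-NT cells (750 cells/well, RPMI, 5% FBS, 37 degrees C).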
HT1080 IDH1KD tx = qHTS for induction of synthetic lethality in tumor cells producing 2HG: qHTS for the HT-1080-IDH1KD cell line | HT-1080 IDH1 knockdown viability, ATP luminescence, 48 h | Potency, µM (highest dose often 46.1 µM), for the others: at the highest dose activity, negative = toxicity, actives largely listed as cytotoxic | 360,000 compounds, 2% hits;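 note: 0% = DMSO wells and -100% = cell-free medium wells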
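In this qHTS, HT-1080 cells depleted of IDH1 are exposed for 48 h at 37 °C to compound titrations. Toxicity is scored from CellTiter-Glo luminescence, with DMSO as full viability and medium alone as none.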
SW480 rerep = A quantitative high throughput screen for small molecules that induce DNA re-replication in SW480 colon adenocarcinoma cells; SW480 DNA re-replication, Hoechst DNA content imaging, 48 h; Potency, µM (doses to about 46.1 µM), for the others: top-dose re-replication activation, hits mostly activators; 340,000 compounds, 1.8% hits; AID 624297, 2012; note: % of control where 0% means no effect; nearly all actives have a fitted effect of over 55% in size
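Quantitative HTS format with DMSO vehicle controls; 48 hr drug incubation at 37 C, then 40 min Hoechst staining and scanning imager measurement at 405 nm excitation.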
KB-3-1 tox = qHTS assay for MDR1-selective chemotherapeutics: Primary screen using the parental adenocarcinoma cell KB-3-1; Potency, µM (doses to about 46.1 µM), most hits filed as cytotoxic; 400,000 compounds, 1.4% hits; KB-3-1 viability, CellTiter-Glo ATP luminescence, 72 h; AID 1347075, 2019; note: % is set by controls: 0 for no effect and ±100 for the full control effect; nearly all actives have a fitted effect of over 60% in size
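KB-3-1 cells, DMEM (no phenol red) + 10% FBS; compound by pin transfer, 72 h, 37 °C. Readout: CellTiter-Glo luminescence after 10 min. Data normalized, curve-fitted.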
MCF10A rereplic = A quantitative high throughput screen for small molecules that induce DNA re-replication in MCF 10a normal breast cells | MCF 10A DNA re-replication, Hoechst nuclear intensity, 48 h | Potency, µM (titrated, usually from 46.1 µM), inactives show at the highest dose activity, positive = re-replication, hits mostly activators | 350,000 compounds, 2.9% hits | AID 624296, 2012; note: % of control where 0% means no effect; nearly all actives have a fitted effect of over 50% in size
Starred values were filed as active, the others as inactive; [ ] = another dose, or the depositor's remark. An excerpt weighted towards active compounds, which were near 8% of everything screened. Calls come from the whole dose curve; as a rule, active = well fitted curve in the direction sought with a large enough effect; inconclusive = small, poorly fitted or top-dose-only effect, or another doubt; inactive = no such curve, though single readings can be large; an effect the other way counts as inactive or inconclusive. Potency is the fitted concentration of half-maximal effect.

CCCn1c(=O)c(C(=O)Nc2ccccc2C(=O)OCC)c(O)c2ccccc21 was read as KB-V1 MDR tox inconclusive, HT1080-NT tox 17.6%, HT1080 IDH1KD tx 1.8%, SW480 rerep inconclusive, KB-3-1 tox inconclusive and MCF10A rereplic 11.2µM*.
For Cc1cccc(NC(=O)/C=C/c2ccc([N+](=O)[O-])s2)c1 the results were KB-V1 MDR tox 4.61µM*, HT1080-NT tox 2.91µM*, HT1080 IDH1KD tx 4.11µM*, SW480 rerep 6.51µM*, KB-3-1 tox 5.8µM* and MCF10A rereplic 2.31µM*.
`Cc1ccc(CNc2nc3ccccc3n3c(C)nnc23)cc1` gave KB-V1 MDR tox inconclusive and KB-3-1 tox inactive.
O=C1NC(=O)C2C3C=CC(C3)C12 (stereo not drawn) was read as SW480 rerep -6.7% and MCF10A rereplic 1.7%.
`Cc1ccc(NC(c2cccc(Cl)c2)c2nnc(-c3ccccc3)o2)cc1F` (stereo not drawn) gave KB-V1 MDR tox inconclusive and KB-3-1 tox inactive.
For CC1=NN(c2ccc(Br)cc2)C(=O)/C1=C/c1cccs1 the results were KB-V1 MDR tox inactive, HT1080-NT tox inconclusive, HT1080 IDH1KD tx inconclusive, SW480 rerep inconclusive, KB-3-1 tox inactive and MCF10A rereplic 18.4µM*.
`Cc1nn2c(=O)cc(COC(=O)C(c3ccccc3)c3ccccc3)nc2s1` gave KB-V1 MDR tox inactive and KB-3-1 tox inactive.
CN1CCC[C@@H](CC2c3ccccc3Sc3ccccc32)C1 was read as SW480 rerep inconclusive and MCF10A rereplic -1.3%[20.6 µM].
`CC(C)c1ccc(NC(=O)Nc2nc(C(N)C(C)C)cs2)cc1` (stereo not drawn) gave KB-V1 MDR tox inconclusive, HT1080-NT tox 20.6µM*, HT1080 IDH1KD tx inconclusive and KB-3-1 tox inconclusive.
O=C(CN1CCN(c2ncccn2)CC1)Nc1ccccc1-n1cccc1 was read as KB-V1 MDR tox 11.6µM*, HT1080-NT tox 0.0%, HT1080 IDH1KD tx 4.6%, SW480 rerep -0.7%, KB-3-1 tox inactive and MCF10A rereplic -11.9%.
For CCN1C(=O)C(Cc2nc3ccccc3c(=O)n2-c2ccccc2)c2ccccc21 (stereo not drawn) the results were KB-V1 MDR tox 4.11µM*, HT1080-NT tox -11.1%, HT1080 IDH1KD tx -12.1%, SW480 rerep 0.8%, KB-3-1 tox inactive and MCF10A rereplic 5.1%.
For Cc1oc(=O)c(NC(=O)c2ccccc2)cc1C(=O)c1ccccc1 the results were KB-V1 MDR tox inactive, HT1080-NT tox -16.9%, HT1080 IDH1KD tx -4.3%, SW480 rerep 20.6µM*, KB-3-1 tox inactive and MCF10A rereplic 23.1µM*.
C=C[C@H](CC(C)C)N(Cc1ccccc1)S(=O)(=O)N(Cc1ccccc1)[C@H](C=C)CC(C)C was read as KB-V1 MDR tox inactive and KB-3-1 tox inactive.
CC(=O)c1c(C)[nH]c(C(=O)OCC(=O)Nc2ccc3c(c2)OCCO3)c1C was read as KB-V1 MDR tox 20.6µM*, HT1080-NT tox 3.3%, HT1080 IDH1KD tx 4.6%, SW480 rerep -7.5%, KB-3-1 tox inconclusive and MCF10A rereplic 2.3%.
For CCOC(=O)CNC(=O)CN1CCCN(S(=O)(=O)c2ccc(Br)s2)CC1 the results were KB-V1 MDR tox inactive, HT1080-NT tox -7.6%, HT1080 IDH1KD tx -7.2%, SW480 rerep 9.2%, KB-3-1 tox inactive and MCF10A rereplic 19.3%.
Screening COc1cc(OC)c(/C=C/c2ccc3ccccc3[n+]2[O-])c(OC)c1 returned KB-V1 MDR tox inactive and KB-3-1 tox inactive.
For CCc1ccc(NC(=O)c2nnn(Cc3cccc(C(F)(F)F)c3)c2N)cc1 the results were KB-V1 MDR tox inactive and KB-3-1 tox inconclusive.
Cc1cc(C)c(S(=O)(=O)/N=C2\C=C(NS(=O)(=O)c3ccccc3)C(=O)c3ccccc32)c(C)c1 was read as KB-V1 MDR tox inactive, HT1080-NT tox -5.7%, HT1080 IDH1KD tx -6.8%, SW480 rerep -5.8%, KB-3-1 tox inactive and MCF10A rereplic 14.3%.
`CCn1c(SCC(=O)NC2CCCCC2C)nnc1-c1ccc(OC)cc1` (stereo not drawn) gave KB-V1 MDR tox 2.59µM*, HT1080-NT tox 8.1%, HT1080 IDH1KD tx 1.7%, SW480 rerep 0.7%, KB-3-1 tox inactive and MCF10A rereplic -2.8%.
COc1ccc(-c2csc(NC(=O)CSc3nc4ccccc4c(=O)[nH]3)n2)cc1 was read as KB-V1 MDR tox inactive, HT1080-NT tox 18.4µM*, HT1080 IDH1KD tx 16.4µM*, SW480 rerep inconclusive, KB-3-1 tox inactive and MCF10A rereplic 18.7%.
Screening Cn1nc(C(=O)NC2CCCCC2)c2ccccc2c1=O returned KB-V1 MDR tox 16.4µM*, HT1080-NT tox 1.5%, HT1080 IDH1KD tx -1.8%, SW480 rerep -3.4%, KB-3-1 tox inactive and MCF10A rereplic 3.4%.
COc1ccc(-c2cc3nc(C)c(CCC(=O)N4CCN(c5cccc(Cl)c5)CC4)c(C)n3n2)c(OC)c1 was read as KB-V1 MDR tox inactive and KB-3-1 tox inactive.
CSc1ncc(C(=O)N2CCN(c3cccc(C(F)(F)F)c3)CC2)c(C)n1 was read as KB-V1 MDR tox inactive and KB-3-1 tox inactive.
For Cc1ccc(NC(=O)CCC(=O)NNC(=O)COc2ccc([N+](=O)[O-])cc2)c(C)c1 the results were KB-V1 MDR tox inactive, HT1080-NT tox 2.4%, HT1080 IDH1KD tx 3.2%, SW480 rerep 2.4%, KB-3-1 tox inactive and MCF10A rereplic 1.64µM*.
`Cc1cc(Cl)ccc1N=c1ssnc1Cl` gave KB-V1 MDR tox inactive, HT1080-NT tox inconclusive, HT1080 IDH1KD tx 23.1µM*, SW480 rerep -1.0%[9.22 µM], KB-3-1 tox inconclusive and MCF10A rereplic inconclusive.

Assay outcomes as filed in PubChem BioAssay.
